Source: PubChem BioAssay (NCATS)
Inconclusive results are not listed. Calls of active or inactive are those of the source. Calls come from the whole dose curve; as a rule, active = well fitted cell-killing curve with a large enough effect; inconclusive = small, poorly fitted or top-dose-only effect; inactive = flat fitted curve, though single readings scatter.

Tests used:
[1] = Cell Viability - LYMP2-009 (AID 968); note: nearly all actives have a fitted effect of over 55% in size
[2] = Cell Viability - LYMP2-011 (AID 969); note: nearly all actives have a fitted effect of over 60% in size
In short: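 2500 cells/well in complete medium, compound-treated 24 h at 37 C. Viability read as intracellular ATP by CellTiter-Glo luminescence after 30 min at room temperature. AC50 from Hill fits of qHTS concentration-response data.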

[3] = Cell Viability - LYMP2-013 (AID 970); note: nearly all actives have a fitted effect of over 55% in size
In short: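 Human lymphoblastoid LYMP2-013 cells, 2500/well, treated 24 h at 37 C in complete medium; viability as intracellular ATP by CellTiter-Glo luminescence after 30 min. AC50 from Hill fits of qHTS concentration-response.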

[4] = Cell Viability - LYMP2-015 (AID 971); note: nearly all actives have a fitted effect of over 55% in size
In short: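 LYMP2-015 human lymphoblastoid cells (2500/well) in complete medium, compound-treated 24 h at 37 C; viability read as cellular ATP by CellTiter-Glo luminescence after 30 min at room temperature. AC50 from Hill-equation fits of qHTS concentration-response data.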

[5] = Cell Viability - LYMP2-017 (AID 972); note: nearly all actives have a fitted effect of over 55% in size
In short: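 LYMP2-017 human lymphoblastoid cells (2500/well) settled 5 hr at 37 C, then exposed to compound 24 hr at 37 C in complete medium. Viability taken as intracellular ATP by CellTiter-Glo luminescence after 30 min at RT; AC50 from Hill fits.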

[6] = Cell Viability - LYMP2-019 (AID 973); note: nearly all actives have a fitted effect of over 55% in size
In short: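 Human lymphoblastoid LYMP2-019 cells (2500/well) preincubated 5 h at 37 C, then treated 24 h at 37 C in complete medium. Viability by CellTiter-Glo ATP luminescence after 30 min at room temperature; AC50 from Hill fits.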

[7] = Cell Viability - LYMP2-021 (AID 974)
In short: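 Human lymphoblastoid LYMP2-021 cells, 2500/well in complete medium, treated 24 hours at 37 C. Intracellular ATP by CellTiter-Glo luminescence (30 min, RT); AC50 from Hill fits of concentration-response.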

[8] = Cell Viability - LYMP2-023 (AID 975); note: nearly all actives have a fitted effect of over 55% in size
In short: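 LYMP2-023 human lymphoblastoid cells, 2500/well, preincubated 5 hr at 37 C, then compound-treated 24 hr at 37 C in complete medium. CellTiter-Glo luminescence (ATP) after 30 min at room temperature; AC50 from Hill-equation fits; tetraoctylammonium bromide positive control.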

[9] = Cell Viability - LYMP2-025 (AID 976)
In short: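 Human lymphoblastoid LYMP2-025 cells, 2500/well, exposed 24 h at 37 C in complete medium in 1536-well qHTS. Viability as cellular ATP by CellTiter-Glo luminescence; AC50 from Hill fits of concentration-response data.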

[10] = Cell Viability - LYMP2-002 (AID 977)
In short: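 Luminescent ATP readout (CellTiter-Glo, 30 min room temperature) after 24 h compound exposure at 37 C of a human lymphoblastoid line, 2500 cells/well. AC50 values derived by standard Hill fitting of qHTS concentration-response data.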

[11] = Cell Viability - LYMP2-006 (AID 978); note: nearly all actives have a fitted effect of over 60% in size
In short: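 Cells are seeded at 2500 per well and rested 5 hr at 37 C. Compounds are added across a concentration series for 24 hr at 37 C, after which ATP is quantified by luciferase luminescence.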

[12] = Cell Viability - LYMP2-007 (AID 979);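 note: cells exposed to compound for 24 h before reading; nearly all actives have a fitted effect of over 60% in size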
In short: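 Human lymphoblastoid LYMP2-007 cells (2500/well) preincubated 5 h at 37 C, then treated 24 h at 37 C in complete medium. Viability by CellTiter-Glo ATP luminescence after 30 min at room temperature; AC50 from Hill fits.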

[13] = Cell Viability - LYMP2-008 (AID 980); note: nearly all actives have a fitted effect of over 60% in size
In short: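 LYMP2-008 lymphoblastoid cells (2500/well) plated 5 h, then treated 24 h at 37 C in complete medium. Viability read as intracellular ATP by CellTiter-Glo luminescence after 30 min at room temperature; AC50 from Hill fits.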

[14] = Cell Viability - LYMP2-010 (AID 981); note: nearly all actives have a fitted effect of over 55% in size
In short: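 Human lymphoblastoid LYMP2-010 cells (2500/well) treated 24 h at 37 C in complete medium; viability read as intracellular ATP by CellTiter-Glo luminescence. AC50 from Hill fits of concentration-response data; tetraoctylammonium bromide positive control.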

[15] = Cell Viability - LYMP2-012 (AID 982)
[16] = Cell Viability - LYMP2-014 (AID 983); note: nearly all actives have a fitted effect of over 50% in size
In short: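 LYMP2-014 human lymphoblastoid cells, 2500/well, treated 24 h at 37 C in complete medium; viability by CellTiter-Glo ATP luminescence after 30 min at room temperature. AC50 from Hill fits of qHTS concentration-response; tetraoctylammonium bromide positive control.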

[17] = Cell Viability - LYMP2-016 (AID 984); note: nearly all actives have a fitted effect of over 55% in size
In short: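 Cells were seeded at 2500 per well and rested 5 hr before a 24 hr compound exposure at 37 C. Viability was then gauged as cellular ATP by luciferase luminescence, with AC50 values fitted to the Hill equation.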

[18] = Cell Viability - LYMP2-018 (AID 985); note: nearly all actives have a fitted effect of over 50% in size
In short: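 Human lymphoblastoid LYMP2-018 cells, 2500/well, settled 5 hr at 37 C then exposed to compound 24 hr at 37 C; intracellular ATP measured by CellTiter-Glo luminescence. AC50 from Hill-equation concentration-response fits.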

[19] = Cell Viability - LYMP2-020 (AID 986); note: nearly all actives have a fitted effect of over 55% in size
In short: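 Human lymphoblastoid LYMP2-020 cells (2500/well) preincubated 5 h at 37 C, then treated 24 h at 37 C. Viability measured as intracellular ATP by CellTiter-Glo luminescence after 30 min at room temperature; AC50 from Hill fits.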

[20] = Cell Viability - LYMP2-022 (AID 987); note: nearly all actives have a fitted effect of over 55% in size
In short: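 LYMP2-022 lymphoblastoid cells (2500/well, complete medium) were treated with compounds for 24 hours at 37 C; intracellular ATP was then read by CellTiter-Glo luminescence after 30 min at room temperature. AC50 values were derived from Hill-equation fits.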

Measured: Potency
Potency is the fitted concentration of half-maximal effect.

c1cc(OCC2CO2)cc(OCC2CO2)c1 (stereo not given)
active: [1] 39.8 µM | [2] 39.8 µM | [3] 50.1 µM | [4] 39.8 µM | [5] 39.8 µM | [6] 39.8 µM | [7] 39.8 µM | [8] 50.1 µM | [9] 50.1 µM | [10] 39.8 µM | [11] 39.8 µM | [12] 39.8 µM | [13] 39.8 µM | [14] 31.6 µM | [15] 31.6 µM | [16] 39.8 µM | [17] 25.1 µM | [18] 31.6 µM | [19] 39.8 µM | [20] 31.6 µM
